TDP1 inh: qHTS Assay for Inhibitors of Tyrosyl-DNA Phosphodiesterase (TDP1). Tyrosyl-DNA phosphodiesterase 1 (Homo sapiens), Q9NUW8. recombinant TDP1, AlphaScreen DNA substrate cleavage. Potency, µM (top dose mostly 130 µM), for the others: at the highest dose activity change, negative = inhibition, most hits filed as inhibitors. 350,000 tested, 0.28% active. AID 485290, 2010; further: potency means the concentration at half of the fitted maximal effect; nearly all actives have a fitted effect of over 40% in size
Target sequence (Q9NUW8 whole entry, looked up): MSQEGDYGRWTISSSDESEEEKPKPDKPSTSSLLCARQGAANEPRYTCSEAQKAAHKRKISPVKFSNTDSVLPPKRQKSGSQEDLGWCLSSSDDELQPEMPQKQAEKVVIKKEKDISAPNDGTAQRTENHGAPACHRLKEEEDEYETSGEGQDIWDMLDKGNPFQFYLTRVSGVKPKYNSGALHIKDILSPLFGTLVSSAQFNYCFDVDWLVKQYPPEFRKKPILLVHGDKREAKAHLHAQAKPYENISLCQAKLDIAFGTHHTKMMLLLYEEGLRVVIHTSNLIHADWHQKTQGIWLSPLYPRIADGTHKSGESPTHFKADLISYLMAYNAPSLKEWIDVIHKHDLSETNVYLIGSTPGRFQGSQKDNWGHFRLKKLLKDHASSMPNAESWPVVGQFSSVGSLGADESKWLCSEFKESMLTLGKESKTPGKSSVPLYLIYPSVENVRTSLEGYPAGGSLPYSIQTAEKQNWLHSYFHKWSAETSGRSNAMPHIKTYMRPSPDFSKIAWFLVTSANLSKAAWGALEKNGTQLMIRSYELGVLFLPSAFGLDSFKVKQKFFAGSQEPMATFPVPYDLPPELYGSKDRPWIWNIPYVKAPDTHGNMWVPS
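Recombinant E. coli-expressed Tdp1 (1 nM) preincubated with compound 15 min at RT, then 5'-biotin/3'-phosphotyrosine-FITC DNA substrate (15 nM) added for 5 min. AlphaScreen beads (10 ug/ml) added, 10 min RT; tyrosine-FITC cleavage read as signal loss.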
Six1-Eya2 inh: qHTS Assay for Inhibitors of the Six1/Eya2 Interaction; AID 651725, 2012; AlphaScreen GST-Six1/His-Eya2 binding, biochemical; active compounds read low; 360,000 tested, 0.56% active; Homeobox protein SIX1 (Homo sapiens) + Protein phosphatase EYA2 (Homo sapiens), …; activity change, % (no concentration beside the values); in the data active means activity change below about -65%; inconclusive means mostly about -30% to -63%
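Six1/Eya2 binding was read as AlphaScreen signal after compounds were pinned into GST-Six1 plus His-tagged Eya2 (5X stock 250/500 nM) in pH 8.0 Tris/NaCl/TCEP buffer, beads added, then incubated 1 h, 37 C, dark.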
DT40 TDP1 no CPT: qHTS for Inhibitors of human tyrosyl-DNA phosphodiesterase 1 (TDP1): qHTS in cells in absence of CPT | DT40 Tdp1-/- hTDP1 cells, no CPT, ATP luminescence, 48 h | 420,000 tested, 15% active | Potency, µM (doses to about 46.2 µM), for inactives: top-dose activity change, negative = growth inhibition, hits mostly inhibitors; further: potency means the concentration at half of the fitted maximal effect; nearly all actives have a fitted effect of over 55% in size
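Seeded 400 DT40-hTDP1 cells/well (vehicle DMSO, no 20 nM CPT); pinned compounds; ≥48 hr at 37 °C; CellTiter-Glo luminescence as viability measure.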
CtBP-E1A blk: qHTS Assay for Inhibitors of the CtBP/E1A Interaction; AlphaScreen GST-E1A/His-CtBP binding, 1536-well; active compounds read low; activity change, % (concentration not given with the values); CtBP / adenovirus E1A interaction (AlphaScreen); 340,000 tested, 0.49% active; in the data active means activity change below about -65%; inconclusive means mostly about -30% to -63%
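Protein mix (5X: 125 nM each GST-E1A, His-CtBP) was incubated with pinned compound 2 h at 37 deg C in dark, in 50 mM Tris pH 8.0 buffer with 300 mM NaCl. Glutathione donor and nickel acceptor beads followed; AlphaScreen signal read after 1 h.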
IL-1B inflam inh: qHTS for Inhibitors of Inflammasome Signaling: IL-1-beta AlphaLISA Primary Screen; THP-1 LPS/ATP IL-1B secretion, AlphaLISA, 16 h; active compounds read low; activity change, % at 57.5 µM; 360,000 tested, 4.7% active; in the data active means activity change below about -50%; inconclusive means mostly about -30% to -49%
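THP-1 cells pretreated 1 hr with compounds (up to 57.5 uM final), then stimulated with LPS (250 ng/mL final) plus ATP (1.25 mM final); secreted IL-1B measured by AlphaLISA after 16 hr, decreased signal indicating inhibition.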
DT40 TDP1 CPT: qHTS for Inhibitors of human tyrosyl-DNA phosphodiesterase 1 (TDP1): qHTS in cells in presence of CPT; chicken DT40 Tdp1-/-;hTDP1 cells + 20 nM CPT, ATP luminescence, 48 h; Potency, µM (highest dose often 46.2 µM), for the others: top-dose activity change, negative = growth inhibition, hits mostly inhibitors; 420,000 tested, 12% active; AID 686979, 2013; further: potency means the concentration at half of the fitted maximal effect; nearly all actives have a fitted effect of over 55% in size
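Cell growth measured by CellTiter-Glo luminescence after a minimum 48 h, 37 C compound exposure with 20 nM CPT in Tdp1-knockout DT40 cells stably expressing hTDP1, seeded 400/well; qHTS titration format.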
The depositor's hits bear a star; ? = inconclusive; nt = not tested or not shown; ! = not confirmed by another sample. An excerpt weighted towards active compounds, which were near 18% of everything screened. Unless noted, the call rests on the fitted dose curve; in most records, active means well fitted curve in the direction sought with a large enough effect; inconclusive means small, poorly fitted or top-dose-only effect, or another doubt; inactive means no such curve, though single readings can be large; an effect the other way counts as inactive or inconclusive. On the % scale 0 is the no-effect control and ±100 the full control effect.

SMILES | TDP1 inh | Six1-Eya2 inh | DT40 TDP1 no CPT | CtBP-E1A blk | IL-1B inflam inh | DT40 TDP1 CPT
O=C(Nc1ccc(S(=O)(=O)N2CCCC2)cc1)C1COc2ccccc2O1 (centres undefined) | nt | -2 | ? | -1 | 4 | ?
Cc1ccc(Cl)cc1-n1ncc2c(N3CCCCCC3)ncnc21 | 3% | nt | 8.2µM* | nt | nt | 5.8µM*
Clc1cccc[n+]1CCCCCC[n+]1ccccc1Cl | nt | nt | -98% | nt | nt | 35µM*
O=c1cc(CN2CCN(C/C=C/c3ccccc3)CC2)c2cc(O)c(-c3ccccc3)cc2o1 | 3% | 1 | 18µM* | 6 | ? | 18µM*
C/C(=N\Nc1ccc([N+](=O)[O-])cc1)c1ccc2c(c1)OCO2 | 1% | 1 | -24% | -19 | -17 | -11%
COc1ccc(NC(=O)c2nc(-c3ccc(C)cc3)n3c2CCCCC3)cc1 | -3% | nt | 16µM* | nt | nt | ?
O=C(COc1ccc(S(=O)(=O)N2CCCC2)cc1Cl)Nc1ccc2c(c1)OCO2 | -2% | 2 | 0% | 2 | 10 | 7%
COc1ccc2c(c1)c(=O)c(S(=O)(=O)c1ccc(F)cc1)cn2Cc1ccccc1Cl | 1% | nt | 0.23µM* | nt | nt | 0.26µM*
Nc1cc2c(cc1[N+](=O)[O-])-c1ccccc1C2=NO | nt | ? | 8.2µM* | 0 | 0 | 21µM*
Cc1cc(C)cc(NC(=O)CSc2nc(-c3ccccc3)c3cc(F)ccc3n2)c1 | -5% | nt | 18µM* | nt | nt | 18µM*
CCCCc1ccc(NS(=O)(=O)c2cc3c4c(c2)CC(=O)N4CCC3)cc1 | 0% | nt | 12µM* | nt | nt | 15µM*
CC1CCCCN1CC(O)COc1ccc(OCC(O)CN2CCCCC2C)cc1 (centres undefined) | nt | 5 | -27% | 14 | -29 | 0%
CC(C)C(NC(=O)c1cccs1)c1nnc(SCC(=O)Nc2nccs2)n1C (centres undefined) | 9% | 2 | -12% | -2 | -10 | -15%
CC1(c2ccccc2Cl)NC(=O)N(CC(=O)Nc2ccc(N3CCCCC3)cc2)C1=O (centres undefined) | -1% | -24 | 21µM* | -12 | -11 | ?
CC1=C(C(=O)OCC(C)C)C(c2cc3c(cc2Br)OCO3)NC(=O)N1C (centres undefined) | 6% | -12 | ? | -3 | -7 | 18µM*
CC(=O)Nc1ccc(S(=O)(=O)c2ccc([N+](=O)[O-])cc2)cc1 | nt | -5 | ? | nt | 6 | ?
CCCNC(=O)C(Cc1cccc(C#N)c1)NC(=O)c1cccc([N+](=O)[O-])c1 (centres undefined) | 1% | -3 | -22% | -8 | 1 | -22%
O=C(COC(=O)c1ccccc1OCc1ccc(F)cc1)NCC1CCCO1 (centres undefined) | 1% | 25 | ? | -1 | 0 | ?
CCc1nc2c(OCc3ccc(C(F)(F)F)cc3)cccn2c1N(C)C(=O)C1CC1 | nt | -3 | 23µM* | 0 | -25 | 23µM*
O=C(CSc1nc(C2CCCCC2)n(-c2ccccc2)n1)NCCN1C(=O)CSC1=O | 9% | 4 | -27% | 0 | 5 | -18%
CCOC(=O)c1ccccc1Nc1cn(C(C)=O)c2ccccc12 | 0% | -7 | 4.6µM* | 7 | 25 | 3.7µM*
Cc1nn(-c2ccc(N3CCCCC3)nn2)c(C)c1CCC(=O)Nc1ccccc1F | 1% | 0 | ? | 1 | ? | ?
COc1cccc(CC2(CO)CCN(Cc3ccc4cccc(F)c4n3)CC2)c1 | 3% | -3 | ? | 2 | -71* | -19%
CC(C)CN(CC(C)C)C(=O)COc1ccccc1C(N)=O | 4% | 8 | 12µM* | -6 | 0 | ?
CCCNC(=O)Cn1nc([N+](=O)[O-])c([N+](=O)[O-])c1C | 1% | 4 | -18% | 5 | -6 | -10%
SMILES | TDP1 inh | Six1-Eya2 inh | DT40 TDP1 no CPT | CtBP-E1A blk | IL-1B inflam inh | DT40 TDP1 CPT
CC(=O)Nc1cccc(-c2csc(C(C)(O)c3cccc(F)c3)n2)c1 (centres undefined) | nt | -1 | ? | -5 | 59 | 23µM*
COc1ccc(OC)c(NC(=O)C2COc3ccccc3O2)c1 (centres undefined) | -1% | 3 | -20% | 0 | -11 | -21%
COc1ccc(CN2CCN(C(=O)c3cccs3)CC2)cc1 | 5% | 11 | -19% | -8 | -87* | -7%
COc1ccc(CNc2oc(COc3cccc(C)c3)nc2C#N)cc1 | nt | nt | ? | nt | nt | 4.1µM*
CCCCCCN1C[C@H](n2cc(COC(=O)c3ccccc3)nn2)[C@@H](O)C[C@@H]1c1ccccc1 | nt | 7 | 23µM* | 0 | 24 | ?
COc1ccc(C(=O)NC(=S)NNC(=O)c2ccc(C)cc2)cc1 | nt | -14 | ? | -14 | 32 | ?
Cc1nc2c3ccccc3nc(SCC(=O)c3ccc(Cl)cc3)n2n1 | -3% | 3 | 18µM* | 1 | 2 | ?
CCOc1ccc(NC(=O)c2cn3c4c(ccc(Cl)c4c2=O)OC(C)C3)cc1 (centres undefined) | 5% | nt | -1% | nt | nt | -3%
COc1cccc(C2C(C#N)=C(N)SC(c3ccccc3)C2[N+](=O)[O-])c1 (centres undefined) | 3% | -8 | ? | nt | 32 | -28%
CCOc1ccc(C(C)=O)cc1COC(=O)c1cc([N+](=O)[O-])ccc1N1CCOCC1 | 8% | -17 | ? | -5 | 14 | 23µM*
Cc1cccc(C)c1NC(=O)C(c1ccccc1OC(F)(F)F)N1CCN(C/C=C/c2ccccc2)CC1 (centres undefined) | nt | -16 | 15µM* | -18 | ? | 16µM*
O=C(Nc1ccc(Cl)c(S(=O)(=O)N2CCOCC2)c1)c1ccc(Cl)nc1 | 1% | -25 | 18µM* | -28 | 28 | ?
O=C(Nc1ccc(-c2nc3ccccc3o2)cc1)c1ccc(N2CCOCC2)c([N+](=O)[O-])c1 | 0% | 18 | 4.6µM* | -3 | -16 | 7.3µM*
C[C@H](NC(=O)c1nc[nH]c1C(=O)NCCCCCN)C(=O)OC(C)(C)C | -2% | -1 | -7% | nt | 11 | -10%
COc1ccc(CNC(=O)C2CCC(CNS(=O)(=O)c3ccc(C)cc3)CC2)cc1 (centres undefined) | nt | 23 | ? | nt | -2 | ?
Cc1ccc(NC(=O)Cn2nc(-c3ccncc3)ccc2=O)cc1Cl | 5% | nt | ? | nt | nt | ?
CCS(=O)(=O)N1CCc2cc(C(=O)Nc3ccc(OC)cc3OC)ccc21 | 6% | nt | 16µM* | nt | nt | ?
